This is an account of results in PubChem BioAssay (NCI).

About 83,000 compounds went through this panel and 20% of them were active in at least one assay; those are over-represented in the sample as a whole.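 Each cell line was grown in a 96-well plate and treated with one concentration of compound for 48 hours. Values below 10 were considered active.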 A number with no mark means an inactive call. Active and inactive are the calls of the source.

The assay relates to NCI/ADR-RES ovarian. Nature of the assay: NCI-60 one-dose screen, 48 h (100 = growth as untreated, 0 = no growth, -100 = all killed). As to conditions: 10 µM unless noted.
Regarding `O=C(Nc1nc2ccc(C(=O)N3CCN(/C=C/c4ccccc4)CC3)cc2s1)c1ccc(NCCc2ccccc2)c([N+](=O)[O-])c1`, the growth was 70.2%. `COC12C=C/C(=C(/C(=O)OCc3ccncc3)C(=O)CCCCCCCCC3(OC)C=C/C(=C(/C(=O)OCc4ccncc4)C(=O)CCCCCCCC1)O3)O2`: the growth was 5.85% (active). Next, `Cc1ccc2c(n1)C(=O)C(Br)=C(C1CCCC1)C2=O`: 97.1%. For `C#COc1cccc(Nc2c(C#N)cnc3ncc(NC(=O)CCl)cc23)c1`, the growth was 76.5% [6.25 µM].

With `COc1cc(-c2csc(NC(=O)c3ccc(N4CCOCC4)c(C(F)(F)F)c3)n2)cc(OC)c1OC`, the growth was 3.62% (active). Next, `CC/C=C\C[C@H](O)C/C=C1/C(=O)C=C[C@@H]1C/C=C\CCCC(=O)N(C)C`: 16.7%; `Oc1c(I)cc(I)cc1CNCCN(Cc1ccccn1)Cc1ccccn1`: -18.4% (active); `CC1=C([Se]CC(OC(=O)CC[Se]c2ccccc2)C(=O)NC(C)(C)C)C(=O)c2ccccc2C1=O` (stereo unspecified): -36.3% (active). Next, `Cc1cn(-c2cc(NC(=O)c3cncc(C#Cc4cnc(N)c5ncccc45)c3)cc(C(F)(F)F)c2)cn1`: 86.9%; `CC(C)c1ccc(-n2c(=S)[nH]c3sc4cc(O)ccc4c3c2=O)cc1`: 103%. On to `COc1ccccc1CNc1c2ccccc2nc2ccccc12`, for which the growth was 34.8%. For `COC(=O)c1nc(-c2ccccc2)oc1S(=O)(=O)Cc1ccccc1` the value was 97%. As for `O=C1/C(=C/c2ccccc2Br)COc2ccc(O)cc21`, the growth was 46.9%.

In the case of `C/C(Cc1ccc(Cl)cc1)=C(\c1ccc(O)cc1)c1ccc(Cl)cc1`, the growth is 100%. Regarding `COC12C=C/C(=C(/C(=O)OCc3ccncn3)C(=O)CCCCCCCCC3(OC)C=C/C(=C(/C(=O)OCc4ccncn4)C(=O)CCCCCCCC1)O3)O2`, the growth was 7.59% (active). As to `CCc1ccccc1-n1c(-c2ccc(OC)cc2)cc(-c2ccc(OC)cc2)c(C#N)c1=O`, the growth was 72.4%.

Regarding `COCCn1cc(-c2csc(-c3cn(C)c4ccc(Br)cc34)n2)c2cccnc21`, the growth was 60%. Next, `C=CCc1c(O)c(C(=O)/C=C/c2ccccc2)c(OC)c2ccoc12`: 21%; `COc1cc(-c2nc3sccn3c2-c2ccnc(NCCNS(=O)(=O)c3ccccc3)n2)ccc1F`: 47%; `O=c1c2cnn(-c3ccccc3)c2n2c(CN3CCOCC3)nnc2n1-c1ccccc1`: 98.8%. Consider `O=C1C(Cl)=C(Nc2ccc(S(=O)(=O)N3CCOCC3)cc2)C(=O)c2ccccc21`, for which the growth is 90%. Take `O=C(COc1ccc(-c2nc3cc(Cl)c(Cl)cc3[nH]2)cc1)N=Nc1c(O)[nH]c2ccc(Cl)cc12`: the growth was 95.8%. For `CC1CCc2c(C(=O)Nc3ncc(Cc4cccc([N+](=O)[O-])c4)s3)csc2C1` (stereo unspecified) the value was 15.6%; for `CC(C)(Sc1cc(C(C)(C)C)c(O)c(C(C)(C)C)c1)Sc1cc(C(C)(C)C)c(OC(=O)CCCC(=O)O)c(C(C)(C)C)c1`, 78.7%; for `CCSc1oc(-c2ccccc2)nc1[P+](c1ccccc1)(c1ccccc1)c1ccccc1`, 67.4%. `C#CCOC(=O)/C=C/c1cn(-c2ccccc2)nc1-c1ccc(OC)cc1`: the growth is 98.4%.

`Cc1ccc(CNc2ccc3nc(CCC4CCCCC4)[nH]c3c2)cc1`: the growth was 40.4%.

Regarding `CCn1c(SCC(=O)N/N=C(\C)c2ccc(Cl)cc2)nc2c1c(=O)n(C)c(=O)n2C`, the growth is 102%. For the compound `COc1ccc(\C=N/N=C(N)/C(N)=N\N=C/c2ccc(OC)cc2)cc1`, the growth is 107%. For `c1cc2c(ccc3[nH]c(-c4ccc5[nH]ncc5c4)c4c(c32)CCCC4)n1`, the growth was 83.2%. `Cc1ccc2c(Cn3cc(CSc4nc5ccccc5o4)nn3)cc(=O)oc2c1`: the growth was 99.3%.

In the case of `C=C(C)[C@@H]1CCC[C@]2(COS(=O)(=O)c3ccc(C)cc3)CC[C@]3(C)[C@@H](CC[C@@H]4[C@@]5(C)CCCNC(C)(C)[C@@H]5CC[C@]43C)[C@@H]12`, the growth is -3.42% (active). Take `COC(=O)c1c(C)c2n(c1C)C(=O)C(c1ccccc1)=C2`: the growth was 86.8%.

Take `COc1cc2cc(NCc3cccc(Cl)c3)nc(C)c2cc1OC`: the growth is 42.5%. For `CCN(CC)Cc1cc(C=C2C(=O)NC(=S)NC2=O)cc(OC)c1O` the value was 110%; for `Cc1cc(=O)oc2cc(OCc3nn4c(Nc5nc6ccccc6s5)c(-c5ccccc5)nc4s3)ccc12`, 84.6%.
